Data: ChEMBL document CHEMBL4513146, “CO-ADD screening of Karazin Kharkiv National University (Ukraine) compounds”
Entries with a potency or affinity are not part of this list.

The compounds below were run on Klebsiella pneumoniae. Conditions: Concentration 32 ug.mL-1;; ASSAY_TEST Inhibition of Bacterial Growth; detection method Absorption (OD600); MEDIA CAMHB; plate type 384well; NBS; CORNING #3640; time 18 hr.

| SMILES | Inhibition [%] |
| --- | --- |
| Cc1cc(C)cc(NC(=O)Cn2nc3ccc(-c4ccc(C)c(C)c4)nn3c2=O)c1 | 5.54 |
| Cc1ccc(-c2ccc3nn(Cc4c(F)cccc4Cl)c(=O)n3n2)cc1 | 17.42 |
| CC(C)c1nnc2c(=O)n(CC(=O)Nc3ccccc3)c3ccccc3n12 | 14.31 |
| O=C(Cn1nc2c(SC3CCCCC3)nccn2c1=O)Nc1cccc(Br)c1 | -4.59 |
| COc1ccc(-c2cc3c4nn(CC(=O)Nc5ccccc5OC)c(=O)n4ccn3n2)cc1 | 7.14 |
| COc1ccccc1N1CCN(C(=O)CSc2nnc3c(=O)n(-c4ccc(F)cc4)ccn23)CC1 | 11.85 |
| Cc1ccc(Cl)cc1NC(=O)CSc1nnc2n(CC3CCCO3)c(=O)c3sccc3n12 (stereo not given) | 10.58 |
| O=c1c2nn(Cc3cccc(F)c3)c(=O)n2ccn1-c1ccccc1 | 3.5 |
| Cc1nnc2c(=O)n(CC(=O)Nc3cccc(Cl)c3)c3ccccc3n12 | 15.43 |
| CCc1nnc2ccc(S(=O)(=O)N(Cc3ccccc3)c3ccccc3)cn12 | 4.93 |
| Cc1ccc(Oc2nccn3c(=O)n(CC(=O)NCc4cccs4)nc23)cc1 | 11.41 |
| CCOc1ccc(-n2ccn3c(SCC(=O)Nc4cccc(Cl)c4)nnc3c2=O)cc1 | 10.12 |
| CN(C(=O)Cn1nc2nc(Nc3ccc(F)cc3)ccn2c1=O)c1ccccc1 | 8.25 |
| Cc1ccc(NC(=O)Cn2nc3c4cc(-c5ccc(C)c(C)c5)nn4ccn3c2=O)cc1C | 4.54 |
| Cc1cc(C)c(NC(=O)Cn2nc3c(Sc4ccccc4)nccn3c2=O)c(C)c1 | -3.36 |
| Cc1ccc(-c2ccc3nn(Cc4ccc5c(c4)OCO5)c(=O)n3n2)cc1C | 2.14 |
| COCCCNC(=O)CSc1nnc2c(=O)n(Cc3ccccc3F)ccn12 | 15.39 |
| COc1ccccc1CNC(=O)CSc1nnc2c3cc(-c4ccc(C)cc4)nn3ccn12 | -1.35 |
| COc1ccc(NC(=O)Cn2nc3ccc(-c4ccccc4)nn3c2=O)cc1OC | -3.16 |
| Cc1nnc2c(S(=O)(=O)N(Cc3cccc(F)c3)c3ccc(C(C)C)cc3)cccn12 | 9.6 |

| SMILES | Inhibition [%] |
| --- | --- |
| COc1ccc(-c2cc3c4nnc(SCC(=O)N(C)c5ccccc5)n4ccn3n2)cc1 | 5.6 |
| COc1ccccc1Cn1c(=O)c2sccc2n2c(=O)n(CC(=O)c3ccc(C)cc3C)nc12 | 4.01 |
| CCOc1ccccc1NC(=O)Cn1nc2c(Sc3ccccc3)nccn2c1=O | 3.54 |
| COc1ccccc1-n1ccn2c(SCc3ccccc3C)nnc2c1=O | 12.73 |
| Cc1nnc2c(S(=O)(=O)N(Cc3cccc(Cl)c3)c3ccc(F)c(F)c3)cccn12 | 3.16 |
| CC(=O)c1ccc(N2CCN(C(=O)CCc3nnc4c5cc(-c6ccccc6)nn5ccn34)CC2)cc1 | 14.87 |
| COc1ccc(N(Cc2cccc(Cl)c2)S(=O)(=O)c2ccc3nnc(C)n3c2)cc1 | 12.69 |
| CCCNC(=O)CSc1nnc2c(=O)n(-c3ccc(F)cc3)ccn12 | 12.9 |
| COc1ccc(-c2cc3c4nn(CC(=O)Nc5ccc(C)c(F)c5)c(=O)n4ccn3n2)cc1 | 3.92 |
| CC(C)(C)Sc1ccc2nn(CC(=O)N3CCN(c4ccc(F)cc4)CC3)c(=O)n2n1 | 10 |
| COc1ccc(-c2cc3c4nnc(SCC(=O)Nc5cccc(C#N)c5)n4ccn3n2)cc1 | 2.25 |
| O=c1c2sccc2n2c(=O)n(Cc3ccc(Br)cc3)nc2n1Cc1cccs1 | -4.09 |
| COc1ccc(CCn2c(=O)c3sccc3n3c(=O)n(CC(=O)c4ccccc4)nc23)cc1OC | 16.06 |
| Cc1ccc(-c2cc3c4nn(CC(=O)NC5CCCC5)c(=O)n4ccn3n2)cc1C | 3.15 |
| Cc1cc2nn(CC(=O)Nc3ccc(F)cc3F)c(=O)n2c(Nc2ccc(F)c(C)c2)n1 | 11.68 |
| COc1ccc(-c2noc(Cn3nc4ccc(-c5ccccc5)nn4c3=O)n2)cc1OC | 11.35 |
| CC(C)Cn1c(=O)c2sccc2n2c(=O)n(CC(=O)NC(C)(C)C)nc12 | 2.39 |
| COc1cccc(-c2nc(CSc3nc4ccccc4n4c(C(C)C)nnc34)c(C)o2)c1OC | 2.62 |
| O=C(Cn1nc2nc(Nc3ccc(F)cc3)ccn2c1=O)N1CCOCC1 | 14.5 |
| CSc1cccc(NC(=O)Cn2nc3ccc(SC4CCCCC4)nn3c2=O)c1 | 4.23 |
